Experimental data: PubChem BioAssay (NCI)
About 83,000 compounds went through this panel and 20% of them were active in at least one assay; those are over-represented in the sample as a whole.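 Testing used 96-well plates and a 48-hour single-concentration exposure. Example: -40 means 40% of the starting cells died.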 Values without a mark were called inactive. Active and inactive are the calls of the source. The calls were made as follows: active = growth percent below 10; inactive = the rest.

Assays:
Assay in all cases: NCI-60 one-dose screen, 48 h (100 = growth as untreated, 0 = no growth, -100 = all killed)
Settings in all cases: 10 µM unless noted
DU-145 prostate = system: DU-145 prostate
K-562 leukemia = system: K-562 leukemia
MALME-3M melanoma = system: MALME-3M melanoma
MDA-MB-231 breast = system: MDA-MB-231 breast
RXF 393 renal = system: RXF 393 renal
SF-268 CNS = system: SF-268 CNS
SF-295 CNS = system: SF-295 CNS
SF-539 CNS = system: SF-539 CNS
UACC-257 melanoma = system: UACC-257 melanoma
M14 melanoma = system: M14 melanoma
HCT-15 colon = system: HCT-15 colon
HT29 colon = system: HT29 colon
SNB-75 CNS = system: SNB-75 CNS
SNB-19 CNS = system: SNB-19 CNS
U251 CNS = system: U251 CNS
PC-3 prostate = system: PC-3 prostate
SK-MEL-5 melanoma = system: SK-MEL-5 melanoma
UACC-62 melanoma = system: UACC-62 melanoma
LOX IMVI melanoma = system: LOX IMVI melanoma
SK-MEL-28 melanoma = system: SK-MEL-28 melanoma

Compound	growth (DU-145 prostate)	growth (K-562 leukemia)	growth (MALME-3M melanoma)	growth (MDA-MB-231 breast)	growth (RXF 393 renal)	growth (SF-268 CNS)	growth (SF-295 CNS)	growth (SF-539 CNS)	growth (UACC-257 melanoma)	growth (M14 melanoma)	growth (HCT-15 colon)	growth (HT29 colon)	growth (SNB-75 CNS)	growth (SNB-19 CNS)	growth (U251 CNS)	growth (PC-3 prostate)	growth (SK-MEL-5 melanoma)	growth (UACC-62 melanoma)	growth (LOX IMVI melanoma)	growth (SK-MEL-28 melanoma)
Clc1ccc(N2CCN(CCCN3CCN(c4cccc(Cl)c4)CC3)CC2)cc1	79.7%	38.8%	52.8%	50.6%	41%	79.2%	51.7%	56.4%	37.4%	44.1%	40.2%	34.7%	52.3%	63.3%	55.2%	45.3%	1.8% (active)	58.9%	48.4%	84.6%
Cc1cccc(C[C@H](NC(=O)Nc2ccc(Cl)cc2F)C(=O)N[C@@H]2C(=O)N3C[C@H](O)C[C@H]3C(=O)N3CCN(C)C[C@H]3C(=O)N[C@@H](C)C(=O)N3C[C@H](C)C[C@H]3C(=O)O[C@H]2C)c1	36.3%	24.4%	42.9%	22.4%	81.7%	30%	19.7%	53.8%	22.6%	63.5%	105%	36%	18.8%	22.5%	23.5%	19.6%	40.7%	28.3%	40.9%	42.4%
COc1ccc(-c2cc(-c3ccc(Cl)cc3)nc(NCCCCNc3ccnc4cc(Cl)ccc34)n2)cc1	98.8%	0.414% (active)	-18% (active)	73.4%	26.5%	86.5%	83.8%	64.8%	3.17% (active)	34.6%	0.532% (active)	4.81% (active)	99.5%	95.5%	70.9%	54.8%	26.8%	84.8%	-78.3% (active)	-7.9% (active)
C#C[C@]1(O)CC[C@H]2[C@@H]3CC=C4c5nc(N)sc5CC[C@]4(C)[C@H]3CC[C@@]21C	71.2%	29.7%	42.1%	45.4%	-22.4% (active)	62.8%	-43.6% (active)	-32% (active)	72.8%	81.1%	42.4%	41.6%	-5.36% (active)	71.6%	38.1%	47.5%	60.4%	30.3%	55.4%	57.1%
Cc1ccc(-n2nc3n(/c2=N\C(=O)NS(=O)(=O)c2ccc(C)cc2)CCN3C2=NCCN2)cc1	108%	109%	106%	99.7%	123%	103%	102%	95.1%	98.1%	101%	105%	107%	85.6%	99.2%	105%	96.4%	105%	95.9%	113%	101%
NS(=O)(=O)c1ccc(CCN2C(=O)/C(=C\c3ccccc3)C=C2c2ccc(Cl)cc2)cc1	115%	94.8%	95.1%	86.2%	91%	90.6%	100%	99.9%	104%	99%	99.2%	107%	59.3%	87%	98.9%	90%	98.7%	81.9%	99.8%	101%
O=C(Nc1ccc(Oc2ccc(F)cc2)c(Cl)c1)c1cccnn1	76.7%	55.5%	105%	88.1%	82.6%	80.4%	73.4%	85.5%	64.3%	114%	77.6%	76.7%	87.8%	66.2%	62.9%	64.4%	30.7%	62.5%	72.8%	90.9%
CCn1cc(-c2ccnc(NCCNS(=O)(=O)c3cccc4ccccc34)c2)c(-c2cccc(O)c2)n1	97.9%	75.7%	109%	108%	92.9%	94.7%	101%	104%	109%	103%	96.7%	92.9%	107%	106%	53%	83.2%	95.8%	97.2%	111%	107%
CCCCCCCCCCCCCC[n+]1cccc(C(N)=O)c1	27.8%	9.03% (active)	-33.9% (active)	-22.9% (active)	-41.4% (active)	-24.2% (active)	-30.9% (active)	-5.92% (active)	24.3%	-38.8% (active)	67.6%	0.436% (active)	-57.2% (active)	-69.4% (active)	-72.7% (active)	-29% (active)	-90.9% (active)	1.18% (active)	15.7%	28.5%
Cc1cnc([C@]23CC[C@@H](C)[C@H](C)[C@H]2C2=CC[C@@H]4[C@@]5(C)Cc6c([nH]c7ccccc67)C(C)(C)[C@@H]5CC[C@@]4(C)[C@]2(C)CC3)o1	69.9% [100 µM]	38.3% [100 µM]	59.1% [100 µM]	38.3% [100 µM]	101% [100 µM]	36.1% [100 µM]	31.7% [100 µM]	6.53% [100 µM] (active)	61.5% [100 µM]	28.4% [100 µM]	66.8% [100 µM]	25.7% [100 µM]	62.4% [100 µM]	35.6% [100 µM]	41.7% [100 µM]	55.4% [100 µM]	29% [100 µM]	24.4% [100 µM]	17.3% [100 µM]	20.3% [100 µM]
CC(C)C1=NOC(=O)C1=Cc1cn(-c2ccccc2)nc1-c1ccccc1	80.8%	42.2%	90.5%	97.4%	70.3%	93.9%	98.1%	91.3%	94.1%	76.2%	77.4%	49.2%	72.5%	74.8%	53%	67.9%	91.6%	76.1%	18%	95.1%
O=C(N/N=C/c1c(Cl)cccc1Cl)c1cccc(Nc2ccnc(C(F)(F)F)c2)c1	120%	104%	113%	76.8%	111%	125%	90.3%	92.9%	102%	80.8%	78.5%	96.7%	93.7%	85.7%	89.6%	77%	54.6%	72.5%	83.7%	99.3%
COc1ncc(-c2ccc3nccc(C#CCCCCC(=O)NO)c3c2)cc1NS(=O)(=O)c1ccc(F)cc1F	12.4%	17.3%	-40.5% (active)	-11.8% (active)	-56.6% (active)	-11.6% (active)	-9.35% (active)	-45.7% (active)	-16.4% (active)	-48.7% (active)	24.9%	7.04% (active)	-15.3% (active)	4.98% (active)	-14% (active)	7.68% (active)	-97.3% (active)	-37.3% (active)	-69.4% (active)	-27.9% (active)
CCOC(=O)c1nc2c3ccccc3ccn2c1C(=O)OC	104%	113%	100%	99.9%	93.8%	101%	106%	100%	102%	107%	97%	90.1%	78.9%	91.4%	96.2%	105%	96.6%	89.4%	109%	96.5%
C=CCc1nc2ccccc2s1	114%	96.9%	115%	103%	122%	108%	117%	119%	90.4%	108%	94.3%	89.9%	90.2%	110%	100%	88.1%	114%	106%	99.3%	106%
